# Shown are actives, neighbours in structure and some others; about 7.3% of the full set was active somewhere.
# ELG1 genotox – genotoxicity induction in ELG1-luciferase HEK293T cells; HEK293T ELG1-luciferase reporter, luminescence, 16 h; Potency, µM (highest dose often 46 µM), inactives show at the top dose activity change, positive = activation, hits mostly activators; 330,000 compounds, 1.3% hits; AID 504466; note: % of control where 0% means no effect; nearly all actives have a fitted effect of over 60% in size
#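 Step 1: seed 2,000 HEK293T ELG1-luciferase cells per well. Step 2: add compound or DMSO, incubate 16 hr at 37 °C. Step 3: ONE-Glo, 30 min at room temperature, read luminescence.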
# NPC1 promoter act – NPC1 promoter activation. Huh7 NPC1 promoter luciferase reporter, 24 h. Potency, µM (top dose mostly 9.22 µM), without a hit: at the top dose activation, actives largely listed as activators. 320,000 compounds, 2.4% hits; note: % of control where 0% means no effect; nearly all actives have a fitted effect of over 60% in size
#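 Luminescence from an NPC1 promoter-driven luciferase reporter in stably transfected Huh7 cells was measured after 24 h compound treatment at 37 °C, followed by 10 min ambient incubation with luciferase detection reagent.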
# FLuc modulator – inhibits or activates purified firefly luciferase, miR-21 counter-screen. purified FLuc, Km substrates, luminescence inhibition. 360,000 compounds, 6.9% hits. Potency, µM (titrated, usually from 57.5 µM), for inactives: top-dose activity change, negative = inhibition, hits mostly inhibitors;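 note: plate controls were vehicle for no effect and reference inhibitor for full effect; nearly all actives have a fitted effect of over 55% in size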
# Target sequence (P08659 whole entry, looked up): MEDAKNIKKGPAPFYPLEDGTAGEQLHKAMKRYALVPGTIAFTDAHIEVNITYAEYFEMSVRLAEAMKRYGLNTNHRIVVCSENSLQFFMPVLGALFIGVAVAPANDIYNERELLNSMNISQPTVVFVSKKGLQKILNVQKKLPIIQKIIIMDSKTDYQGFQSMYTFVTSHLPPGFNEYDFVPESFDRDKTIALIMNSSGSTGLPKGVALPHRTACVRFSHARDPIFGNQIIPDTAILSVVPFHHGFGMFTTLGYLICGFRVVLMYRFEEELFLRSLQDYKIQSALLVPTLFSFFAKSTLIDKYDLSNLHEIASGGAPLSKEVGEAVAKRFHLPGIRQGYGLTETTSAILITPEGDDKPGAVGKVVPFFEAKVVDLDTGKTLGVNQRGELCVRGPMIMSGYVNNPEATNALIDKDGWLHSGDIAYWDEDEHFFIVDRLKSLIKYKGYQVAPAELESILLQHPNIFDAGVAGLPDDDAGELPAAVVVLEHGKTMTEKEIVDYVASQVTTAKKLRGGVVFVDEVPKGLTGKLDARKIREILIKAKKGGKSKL
#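 Purified P. pyralis luciferase (10nM final) with 10uM D-luciferin and 10uM ATP (Km levels) in 50mM Tris acetate pH 7.5, 10mM Mg acetate, 0.01% Tween-20, 0.05% BSA; qHTS 6-point titration, ~60 µM downward; luminescence read.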
# Luc counter – counter-screen: inhibitors of Kinase-Glo firefly luciferase. Q27757. Kinase-Glo luciferase, ATP luminescence, 8 min. Potency, µM (series often up to 38.3 µM), for the others: at the highest dose activity change, negative = inhibition, actives largely listed as inhibitors. 200,000 compounds, 0.28% hits; note: % is set by controls: 0 for no effect and ±100 for the full control effect; nearly all actives have a fitted effect of over 60% in size
#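 Compound is pinned into ATP-containing buffer (10 uM ATP, imidazole pH 7.2, 7 mM MgCl2). Kinase-Glo luciferase reagent is then added. Light output is recorded following an 8-min room-temperature incubation.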
# Rab9 prom act – Rab9 promoter activation; Potency, µM (highest dose often 9.22 µM), inactives show top-dose activation, negative = inhibition, usual class: activators; AID 485297; Huh7 Rab9 promoter-luciferase reporter, luminescence, 24 h; 320,000 compounds, 2.8% hits; note: % of control where 0% means no effect; nearly all actives have a fitted effect of over 60% in size
#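 Huh7 cells stably carrying a Rab9 promoter-luciferase reporter, 1500 cells per well in OP-MEM I with 10% FBS, treated with compound 24 hours at 37C. Luciferase activity read by luminescence after 10 minutes with Amplite reagent.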
# SMN2 splice enh – increases expression of the SMN2 splice variant; HEK293 SMN2-luciferase splicing reporter, luminescence, 30-36 h; Potency, µM (series often up to 46.1 µM), without a hit: at the top dose activity change, positive = activation, most hits filed as activators; 210,000 compounds, 2.8% hits; note: % of control where 0% means no effect; nearly all actives have a fitted effect of over 55% in size
#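 qHTS luciferase splicing reporter: luminescence rises when SMN2 exon 7 is included in transfected HEK293 cells. Compound exposure lasted 30-36 h at 37C, with 4.5 mM final sodium butyrate as control, followed by a ONE-Glo read.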
# * = called active by the depositor; ? = inconclusive; · = not tested or not shown; [ ] = dose if it differs, or a comment. Calls come from the whole dose curve; as a rule, active = well fitted curve in the direction sought with a large enough effect; inconclusive = small, poorly fitted or top-dose-only effect, or another doubt; inactive = no such curve, though single readings can be large; an effect the other way counts as inactive or inconclusive. Potency is the fitted concentration of half-maximal effect.
SMILES,ELG1 genotox,NPC1 promoter act,FLuc modulator,Luc counter,Rab9 prom act,SMN2 splice enh
Cc1ccc(S(=O)(=O)N2CCOCC2)cc1C(=O)Nc1ccc(C(N)=O)cc1,0%,-4%,5%,·,12%,·
O=C(Nc1cccc(-c2csc(-c3ccccc3)n2)c1)c1cccs1,-12%,4%,11µM*,17%,-1%,-23%
Cc1occc1C(=O)Nc1ccc2ccccc2c1,?,1.4µM*,3.4µM*,-28%,2.5µM*,11µM*
Cc1sc(NC(=O)c2cccc(N3C(=O)CCC3=O)c2)nc1-c1ccccc1,4%,12%,4.8µM*,·,0%,·
COc1ccc(NCc2nnc(SCCN3CCCCC3)n2-c2ccc(C)cc2)cc1,-2%,-1%,1%,0%,-6%,-10%
CSc1nc(C)cc(OCCO)n1,1%,13%,-3%,-3%,-4%,-28%
O=C(COC(=O)c1cccc(F)c1)NC(=O)NCc1ccccc1,2%,·,·,·,·,·
CC(C)(C)c1ccc(C(=O)OC/C(O)=C(\C#N)c2nc3ccccc3s2)cc1,-2%,-1%,-7%,0%,-4%,4%
CC(C)N=C1NN=C(c2ccc(Cl)c(Cl)c2)CS1,2.1µM*,1.4µM*,3.4µM*,-10%,0.35µM*,5µM*
Cc1ccc(Cl)c2c1=NC(=O)C=2c1[nH]c(=S)[nH]c1O,-9%,1%,19µM*,-25%,-1%,29%
O=C(NCCOc1ccccc1)c1ccccc1NC(=O)C1CCCO1 (stereo not drawn),9%,4µM*,?,3%,2.2µM*,11µM*
O=C(Nc1ccccc1)c1csc(-c2ccccc2)n1,8%,12%,21µM*,0%,16%,2%
Cc1ccc(/C=C2\SC(=S)N(CCCC(=O)Nc3ccccc3C(=O)O)C2=O)cc1,11%,3%,4%,·,-2%,·
c1ccc(Nc2cccc(Nc3ccccc3)c2)cc1,?,24%,15µM*,-1%,23%,22%
Cc1ccccc1N1CCN(S(=O)(=O)c2nnc(NC(=O)c3ccccc3)s2)CC1,·,·,-8%,·,·,·
CC1(C(=O)OCc2cc(=O)n3cc(Br)ccc3n2)CC1(Cl)Cl (stereo not drawn),12µM*,3.2µM*,13µM*,-2%,-27%,?
CS(=O)(=O)Nc1ccc(C(=O)NCCc2ccccc2)cc1,?,?,?,-4%,2µM*,11µM*
NC(=O)c1cc(Cc2ccccc2)sc1NC(=O)c1ccco1,?,3.5µM*,9.5µM*,-3%,4.5µM*,16µM*
Cc1cc(C)c(NC(=S)N2CCC(N(C)CC3CCCO3)CC2)c(C)c1 (stereo not drawn),0%,2%,7%,-5%,-3%,?
CCOc1ccc(OCc2ccc(C(=O)N3CCCC3)o2)cc1,6%,?,?,1%,5%,7%
O=C(CN1CCCC1)Nc1nc(-c2ccc3c(c2)CCN3C(=O)c2ccccc2F)cs1,-15%,20%,24µM*,·,13%,·
Cc1cccn2cc(-c3ccc(F)cc3)nc12,0.92µM*,1.1µM*,2.4µM*,·,1.8µM*,·
CCOc1ccccc1-n1nnnc1SCC(=O)NC(=O)Nc1ccc2c(c1)OCCO2,-1%,1%,-16%,-2%,1%,-15%
COC(=O)c1sccc1NC(=O)Nc1ccc(C)c(C)c1,2.3µM*,2%,0.48µM*,·,?,·
Clc1ccc2oc(-c3ccccc3)cc(=NCCCN3CCOCC3)c2c1,14%,21%,?,1%,?,?
SMILES,ELG1 genotox,NPC1 promoter act,FLuc modulator,Luc counter,Rab9 prom act,SMN2 splice enh
COc1cc(/C=N/N=C2/NC(=O)C(c3ccccc3)S2)ccc1O (stereo not drawn),?,-2%,?,0%,-3%,8%
CCN(CC(=O)NCc1cccs1)C(=O)/C=C/c1cccc(OC)c1OC,1%,3%,-7%,·,-3%,·
COc1cc(/C=C(\C#N)c2nc3ccccc3[nH]2)ccc1Oc1ccc([N+](=O)[O-])cn1,6%,20%,?,-5%,14%,?
COC(=O)c1c(NC(=O)c2ccoc2C)sc2c1CCC2,11%,-2%,1%,-4%,2%,-2%
Cc1nn(C)cc1/C=C/C(=O)c1ccccc1,?,?,1.5µM*,-20%,?,19%
O=C(OCC(F)(F)F)c1cccc(COc2ccc3ccccc3c2)c1,?,1µM*,3.4µM*,-2%,?,0.45µM*
Cc1cccc(C(=O)Nc2cccnc2Cl)c1,16%,2%,?,·,9%,·
CCCCOc1ccc(C(=O)Nc2cccc(C)n2)cc1,13%,3.5µM*,3µM*,-19%,?,?
C/C=C\C=C/C(=O)Nc1cccc(C2=NOC3(C2)C[C@@H](C(N)=O)N(C(=O)COc2ccc(Cl)cc2)C3)c1 (stereo partly drawn),-3%,-2%,15µM*,·,-3%,·
C(=N\Nc1nc2ccccc2[nH]1)/c1ccccn1,-24%,?,0.34µM*,13µM*,?,·
Cc1nc2ccc(NC(=O)COc3cccc(F)c3)cc2s1,5%,-3%,?,0%,-3%,-10%
CN(C)C(CNC(=O)c1ccc(C2SCCS2)cc1)c1ccccc1 (stereo not drawn),17%,22%,17µM*,·,12%,·
NS(=O)(=O)c1ccc(N2N=C(c3ccccc3)CC2c2cccc(Br)c2)cc1 (stereo not drawn),-2%,·,·,·,·,·
Cc1cc(S(=O)(=O)Nc2cccc(C(=O)O)c2)c(C)c(S(=O)(=O)c2ccccc2)c1,·,·,?,·,·,-3%
COc1ccc(F)cc1S(=O)(=O)Nc1cccc(-c2ccc(N3CCC(C)CC3)nn2)c1,·,·,5.4µM*,·,·,·
O=C(CCNc1cccc(Cl)c1)c1cccs1,8%,16%,?,-5%,26%,-5%
O=C(Nc1cccc(S(=O)(=O)N2CCCCC2)c1)c1ccc(OCC2CCCO2)cc1 (stereo not drawn),-18%,-5%,15µM*,13%,4%,-67%
NC(=O)N/N=C\c1cc(Br)ccc1O,1%,-2%,2%,-6%,-6%,12%
Cc1ccc(C)c(NC(=O)Cn2cc(C(=O)c3ccc(Cl)cc3)c(=O)c3ccc(C)nc32)c1,·,·,-4%,·,·,·
COc1ccc(-c2cc(C(=O)OCC(=O)Nc3cc(C)on3)c3ccccc3n2)cc1OC,6%,3%,?,4%,-1%,-6%
Cc1nnc(SCC(=O)Nc2ccc3c(c2)OCCO3)n1N,-4%,-5%,-11%,-3%,-1%,17%
COc1cccc(Nc2ccccc2C(=O)O)c1,13%,1%,27µM*,-1%,13%,?
CS(=O)(=O)c1ccc2nc(NC(=O)CCNC(=O)c3ccc([N+](=O)[O-])cc3)sc2c1,14%,9%,-7%,·,15%,·
O=C(NCC1CCCO1)c1ccccc1 (stereo not drawn),·,·,0%,-3%,·,2%
CN(C(=O)c1cccs1)c1ccc(OCC(=O)Nc2ccc(C(=O)O)cc2)cc1,1%,-3%,17µM*,·,0%,·
c1ccc(OCc2nc(-c3ccncc3)no2)cc1,10%,14%,?,-1%,?,·

# Screening results (PubChem)
